# “And” between values parts separate entries of the source, which are not always exact repeats. Identical values can stand only once. Inconclusive results are not listed. Values without a mark were called inactive. The source made the active and inactive calls. Calls follow the shape of the dose curve; as a rule, active = well fitted cell-killing curve with a large enough effect in the repeat runs; inconclusive = weak or mixed curves, or effect the other way; inactive = flat fitted curve, though single readings scatter.
# Test: qHTS RealTime-Glo MT Cell Viability Assay in HEK293 cells - 40 hour (AID 1224874); also: nearly all actives have a fitted effect of over 50% in size
# Conditions: RealTime-Glo luminescence; max response: active compounds read low
# From the text: U.S. Tox21 Program National Center for Advancing Translational Sciences [NCATS] NIH Chemical Genomics Center [NCGC] U.S. Environmental Protection Agency [EPA] National Institutes of Environmental Health Sciences [NIEHS] National Toxicology Program [NTP] U.S. Food and Drug Administration [FDA] Tox21 Assay Overview: Measure of cell viability is critical in the cell-base assay. Analysis of cell viability is necessary for the characterization of cell responses to cytotoxic drugs and environmental stress. A RealTime-Glo MT Cell Viability Assay to monitor cell viability in real time of continues cell culture during 40 hours of compound treatment was used to screen Tox21 10K library compounds in Hek293 cells. The RealTime-Glo MT Cell Viability Assay is a nonlytic, homogeneous, bioluminescent method to measure cell viability in real time using a simple, plate-based method. The assay involves adding NanoLuc luciferase and a cell-permeant prosubstrate to cells in culture. Viable cells reduce the proprietary prosubstrate to generate a substrate for NanoLuc luciferase. This substrate diffuses from cells into the surrounding culture medium, where it is rapidly used by the NanoLuc Enzyme to produce a luminescent signal. The signal correlates with the number of viable cells, making the assay well suited for cytotoxicity studies.
# Tox21 Assay Protocol Summary: The mixture of Hek293 cell suspension and reagents were dispensed at 600cells/6 ul/well in 1536-well tissue culture treated black solid bottom plates using a Multidrop dispenser. After the assay plates were incubated at a 37 C/5% CO2 incubator for 5 hours, 23 nL of compounds dissolved in DMSO, positive and negative controls was transferred to the assay plate by a pintool work station. The plates were incubated at 37 C for 40 hours. The luminescence intensity were measured at 0h, 8h, 16h, 24h, 32h and 40h time points using ViewLux plate reader during compound treatment.
# % is scaled to controls: 0 for no effect and ±100 for the full control effect; potency is read from the fitted curve at half-maximal effect.
SMILES,Potency,max response
COc1ccc(C(c2ccc(OC)cc2)C(Cl)(Cl)Cl)cc1,52.6 µM (active),–
Cc1cc(C(C)(C)c2ccc(O)c(C)c2)ccc1O,20.8 µM (active),–
CCN(CC)C(=O)Cl,–,13.5%
Nc1ccc([N+](=O)[O-])cc1,38.9 µM (active),–
CC1COC(Cn2cncn2)(c2ccc(Oc3ccc(Cl)cc3)cc2Cl)O1 (stereo not drawn),17.4 µM (active),–
CCOC(=O)C(O)(c1ccc(Cl)cc1)c1ccc(Cl)cc1,22.1 µM (active) and 34.7 µM (active),–
Cc1ccc2nc3sc(=O)sc3nc2c1,–,3.19%
O=C(c1ccccc1)C(Cl)Cl,38.9 µM (active),–
Cc1nnc2n1-c1sc(CCc3ccc(CC(C)C)cc3)cc1C(c1ccccc1Cl)=NC2C (stereo not drawn),9.52 µM (active),–
N#Cc1cc([N+](=O)[O-])ccc1N,–,-6.49%
O=C1C(I)=CC(=C(c2cc(I)c(O)c(I)c2)c2ccccc2C(=O)O)C=C1I,–,-8.4%
CN1CSC(=S)N(C)C1,13.7 µM (active) and 21.8 µM (active),–
Cc1cc(C)c(C(=O)P(=O)(c2ccccc2)c2ccccc2)c(C)c1,38.9 µM (active),–
Oc1c(I)cc(I)cc1I,–,-25%
O=[N+]([O-])c1c(Cl)c(Cl)cc(Cl)c1Cl,–,0.554%
OCC(c1ccc(Cl)cc1)c1ccc(Cl)cc1,38.9 µM (active),–
Cc1ccc(N(SC(F)(Cl)Cl)S(=O)(=O)N(C)C)cc1,5.49 µM (active),–
CC(c1ccccc1)(c1ccc(O)cc1)c1ccc(O)cc1,43.6 µM (active),–
CO/C=C(/C(=O)OC)c1ccccc1Oc1cc(Oc2ccccc2C#N)ncn1,33.8 µM (active),–
c1ccc2c(c1)Sc1ccccc1N2CC1CN2CCC1CC2 (stereo not drawn),23.9 µM (active),–
O=S(=O)(C(Cl)(Cl)Cl)C(Cl)(Cl)Cl,8.71 µM (active),–
COc1cc(OC)c(OC)cc1C=O,–,-0.404%
C[C@]12CC[C@@H](O)C[C@@H]1CC[C@@H]1[C@@H]2CC[C@]2(C)C(=O)CC[C@@H]12,24.5 µM (active),–

# From PubChem BioAssay (Tox21)
